The values below come from PubChem BioAssay (Tox21).

Structures are written as SMILES. Results filed as inconclusive are left out. Activity calls are given as the source filed them. Unless noted, calls follow the shape of the full dose curve.

Assay [1] in a line: Nuclear factor erythroid 2-related factor 2/antioxidant responsive element (Nrf2/ARE) small molecule agonists: luciferase reporter gene qHTS assay in human keratinocytes (AID 1919969). Also: nearly all actives have a fitted effect of over 35% in size. Also: potency is read from the fitted curve at half-maximal effect.
Assay [2] has as its target Gonadotropin-releasing hormone receptor (Homo sapiens) (UniProt P30968). Briefly: Human gonadotropin-releasing hormone receptor (GnRHR) small molecule agonists, calcium flux assay in GnRHR-HEK293 cells (AID 1920063). Also: nearly all actives have a fitted effect of over 35% in size. In a few lines:
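Cells: HEK293 stably expressing human GnRHR. Steps: overnight (18 h) culture, 1 h calcium dye loading at 37 C, compound addition, kinetic fluorescence read at 480/540 nm. Each compound tested at 15 concentrations in triplicate.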

Assay [3] concerns the target KiSS-1 receptor (Homo sapiens) (UniProt Q969F8). Briefly: Human kisspeptin (KISS1R) small molecule agonists, calcium flux assay in KISS1R-HEK293 cells (AID 1920064; active = well fitted activation curve with a large enough effect in the repeat runs). In a few lines: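 Cells plated and incubated 18 h; dye added, 1 h at 37 C; compounds in DMSO pinned in; signal read at 480/540 nm every second for 3 min. Each compound tested at 15 concentrations in triplicate.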

Assay [4] is described as follows: G protein-coupled receptor (GPCR) small molecule agonists, calcium flux assay: HEK293 wild type cell line counter screen (AID 1920065). In a few lines:
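Counter-screen of the Tox21 10K library for non-specific calcium release: dye-loaded cells received compounds in DMSO and were monitored by kinetic fluorescence (480/540 nm, 3 min). Fifteen concentrations, run in triplicate.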

Assay [5] can be described thus: p53 small molecule agonists, cell-based qHTS assay with human liver microsomes: qHTS cell viability counter screen (AID 1963579). Also: nearly all actives have a fitted effect of over 45% in size. The gist of the method:
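Seed p53RE-bla cells at 4,000 per well; incubate 5 h at 37 C; add compound, human liver microsomes and NADPH; incubate 16 h at 37 C; add CellTiter-Glo; after 30 min at room temperature, read luminescence.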

Assay [6] is described as follows: p53 small molecule agonists, cell-based qHTS assay with rat liver microsomes: qHTS cell viability counter screen (AID 1963580). Also: nearly all actives have a fitted effect of over 45% in size. Also: potency is read from the fitted curve at half-maximal effect. In a few lines: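 p53RE-bla HCT-116 cells (4,000/well) rested 5 h at 37 C, then given Tox21 compounds in DMSO with rat liver microsomes (0.5 mg/mL final) plus NADPH (0.5 mg/mL final) for 16 h at 37 C. Viability read by CellTiter-Glo luminescence after 30 min at room temperature.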

The target in assay [7] is 5-hydroxytryptamine receptor 2A (Homo sapiens) (UniProt P28223). Briefly: 5-hydroxytryptamine receptor 2A (HTR2A) small molecule antagonists, cell-based qHTS assay (AID 1963586). Also: nearly all actives have a fitted effect of over 45% in size. In a few lines:
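Antagonist-mode intracellular calcium assay: DOI (4 nM) added after 5 min compound pre-incubation at room temperature to dye-loaded HTR2A-CHO cells. Fluorescence followed for 3 min, sampled every second.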

The target is the same in assay [8]. Put plainly: 5-hydroxytryptamine receptor 2A (HTR2A) small molecule agonists, cell-based qHTS assay (AID 1963587). Also: nearly all actives have a fitted effect of over 30% in size. In a few lines:
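HTR2A-CHO cells, plated 18 h at 37 C/5% CO2, dye-loaded 1 h at 37 C; compounds in DMSO added by pin tool (agonist mode). Intracellular calcium flux read as kinetic fluorescence on FDSS over 2 min at 1 s intervals.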

For assay [9], the target named is Muscarinic acetylcholine receptor M1 (Homo sapiens) (UniProt P11229). Put plainly: Cholinergic receptor muscarinic 1 (CHRM1) small molecule antagonists, cell-based qHTS assay (AID 1963588). Also: nearly all actives have a fitted effect of over 40% in size. In a few lines:
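CHRM1-CHO calcium-flux assay, antagonist mode. Cells were seeded 18 h, dye-loaded 1 h at 37 C and given compound for 5 min at RT, then acetylcholine was added at 50nM. FDSS fluorescence was read 3 min; 15 concentrations, three runs.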

Assay [10] has the same target. Put plainly: Cholinergic receptor muscarinic 1 (CHRM1) small molecule agonists, cell-based qHTS assay (AID 1963589). Also: nearly all actives have a fitted effect of over 35% in size. In a few lines:
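Agonist-mode qHTS in CHO cells stably carrying human muscarinic M1. Intracellular calcium is tracked by fluorescence every second after compound transfer; each compound runs at 15 concentrations in three independent runs.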

Assay [11] can be described thus: cAMP Responsive Elements (CRE) small molecule agonists, cell-based qHTS assay (AID 1963590). The gist of the method: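 Agonist mode qHTS in CRE-bla HEK 293T cells: compounds dosed from DMSO for 3 h at 37 C/5% CO2, followed by LiveBLAzer B/G FRET substrate for 2 h at room temperature.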
Assay [12] concerns the target Beta-2 adrenergic receptor (Homo sapiens) (UniProt P07550). Briefly: Adrenergic beta2 receptor (ADRB2) small molecule antagonists, cell-based qHTS assay (AID 1963592). Also: series mostly up to about 92 µM; nearly all actives have a fitted effect of over 50% in size. In a few lines: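 Cells (CHO, stable ADRB2 overexpression) incubated 18-20hr at 37C; compounds added from DMSO; agonist mix (1nM isoproterenol, 100uM IBMX, 25uM Ro-20-1724) added; 0.5hr RT; d2-cAMP and anti-cAMP-cryptate added; 1hr RT; 665/615 nm read.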

In assay [13] the target is D(2) dopamine receptor (Homo sapiens) (UniProt P14416). Put plainly: Dopamine D2 receptor (DRD2) small molecule agonists, cell-based qHTS assay (AID 1963594). Also: nearly all actives have a fitted effect of over 35% in size. In a few lines: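 HEK293 cells stably expressing DRD2 were cultured 24 h at 37 C, then given Ro20-1724 (0.1 mM final) and compounds for 10 min at room temperature. NKH477 (200nM) was then added for 30 min. cAMP was read by HTRF.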
Chain of D(2) dopamine receptor (Homo sapiens) (P14416 whole entry, looked up): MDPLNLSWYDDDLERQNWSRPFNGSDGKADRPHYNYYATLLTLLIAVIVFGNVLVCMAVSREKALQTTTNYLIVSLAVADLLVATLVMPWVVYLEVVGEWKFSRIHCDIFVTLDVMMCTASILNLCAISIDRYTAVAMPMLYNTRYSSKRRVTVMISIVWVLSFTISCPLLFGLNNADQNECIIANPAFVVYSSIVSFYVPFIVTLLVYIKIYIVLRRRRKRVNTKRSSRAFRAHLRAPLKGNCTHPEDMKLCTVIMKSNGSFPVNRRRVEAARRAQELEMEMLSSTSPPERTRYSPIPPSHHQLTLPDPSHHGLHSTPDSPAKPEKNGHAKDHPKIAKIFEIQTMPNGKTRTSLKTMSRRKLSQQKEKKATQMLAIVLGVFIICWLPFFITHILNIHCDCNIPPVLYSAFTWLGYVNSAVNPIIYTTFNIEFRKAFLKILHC

Assay [14] has the same target. Put plainly: Dopamine D2 receptor (DRD2) small molecule antagonists, cell-based qHTS assay (AID 1963595; active = well fitted inhibition curve with a large enough effect in the signal ratio in the repeat runs, with a control signal flat; the % refers to the signal ratio; also: potency is read from the fitted curve at half-maximal effect). In a few lines:
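Antagonist mode in DRD2-HEK293 cells: after compound addition with 0.1 mM Ro20-1724, cells received quinpirole (12 nM) and NKH477 (200 nM) for 30 min at room temperature; HTRF cAMP read after 1 h detection.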

Assay [15] can be described thus: p53 small molecule agonists, cell-based qHTS assay: qHTS cell viability counter screen (AID 1963581). Also: nearly all actives have a fitted effect of over 45% in size. Also: potency is read from the fitted curve at half-maximal effect. In a few lines: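 Cells: HCT-116 with p53 response element-driven beta-lactamase. Treatment: 16 h, 37 C, compounds in DMSO. Read: CellTiter-Glo luminescence after 30 min RT.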
Assay [16] is described as follows: cAMP Responsive Elements (CRE) small molecule antagonists, cell-based qHTS assay (AID 1963591; active = well fitted inhibition curve with a large enough effect in the signal ratio in the repeat runs, not every such curve was filed as active; the % refers to the signal ratio). In a few lines:
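Antagonist mode: test compounds are co-incubated with the adenylyl cyclase activator NKH477 (0.25 uM final) on CRE-bla HEK293T cells for 3 h at 37 °C, followed by LiveBLAzer substrate loading.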

Assay [17] concerns the target Beta-2 adrenergic receptor (Homo sapiens) (UniProt P07550). Put plainly: Adrenergic beta2 receptor (ADRB2) small molecule agonists, cell-based qHTS assay (AID 1963593).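 Also: CHO cells stably overexpressing human ADRB2.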 In a few lines:
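CHO cells stably over-expressing ADRB2 were plated overnight at 37C, then dosed with compounds plus a stimulation mix containing 100uM IBMX and 25uM Ro-20-1724 for 0.5hr at room temperature. cAMP was measured by HTRF competition, 1hr.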

A short description of assay [18]: p53 small molecule agonists, cell-based qHTS assay with human liver microsomes (AID 1963577). In a few lines:
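Cells carrying a p53-responsive bla reporter were rested 5 h (37 C, 5% CO2) before compound transfer. Human liver microsomes plus NADPH, 0.5 mg/mL final apiece, supplied metabolism during the 16 h 37 C exposure.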

Assay [19] can be described thus: p53 small molecule agonists, cell-based qHTS assay with rat liver microsomes (AID 1963578). In a few lines: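 Fluorescence from a beta-lactamase reporter under a p53 response element was measured after cells had been incubated 16 h at 37 C with test compound and rat liver microsomes plus NADPH (0.5 mg/mL final each).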

Chain of KiSS-1 receptor (Homo sapiens) (Q969F8 whole entry, looked up): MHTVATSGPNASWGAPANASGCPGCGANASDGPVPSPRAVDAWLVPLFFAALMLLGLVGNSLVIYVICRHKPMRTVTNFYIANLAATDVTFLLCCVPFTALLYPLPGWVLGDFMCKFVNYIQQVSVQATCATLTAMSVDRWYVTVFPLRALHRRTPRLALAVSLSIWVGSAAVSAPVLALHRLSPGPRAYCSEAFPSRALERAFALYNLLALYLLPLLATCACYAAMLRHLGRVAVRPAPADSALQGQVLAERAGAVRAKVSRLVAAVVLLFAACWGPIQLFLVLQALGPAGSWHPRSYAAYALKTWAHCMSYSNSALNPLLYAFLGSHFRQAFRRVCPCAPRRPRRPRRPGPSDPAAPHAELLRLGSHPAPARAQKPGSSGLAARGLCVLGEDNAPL
Chain of Gonadotropin-releasing hormone receptor (Homo sapiens) (P30968 whole entry, looked up): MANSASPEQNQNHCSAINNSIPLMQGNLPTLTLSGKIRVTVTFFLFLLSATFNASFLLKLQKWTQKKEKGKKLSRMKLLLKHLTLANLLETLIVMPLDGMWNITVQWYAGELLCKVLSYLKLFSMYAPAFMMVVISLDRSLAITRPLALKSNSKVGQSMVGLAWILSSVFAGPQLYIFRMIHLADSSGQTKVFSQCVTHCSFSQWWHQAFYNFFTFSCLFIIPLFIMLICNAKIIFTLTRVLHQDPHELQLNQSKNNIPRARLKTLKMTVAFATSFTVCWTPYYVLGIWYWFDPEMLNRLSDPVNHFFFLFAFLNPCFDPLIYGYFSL
Chain of 5-hydroxytryptamine receptor 2A (Homo sapiens) (P28223 whole entry, looked up): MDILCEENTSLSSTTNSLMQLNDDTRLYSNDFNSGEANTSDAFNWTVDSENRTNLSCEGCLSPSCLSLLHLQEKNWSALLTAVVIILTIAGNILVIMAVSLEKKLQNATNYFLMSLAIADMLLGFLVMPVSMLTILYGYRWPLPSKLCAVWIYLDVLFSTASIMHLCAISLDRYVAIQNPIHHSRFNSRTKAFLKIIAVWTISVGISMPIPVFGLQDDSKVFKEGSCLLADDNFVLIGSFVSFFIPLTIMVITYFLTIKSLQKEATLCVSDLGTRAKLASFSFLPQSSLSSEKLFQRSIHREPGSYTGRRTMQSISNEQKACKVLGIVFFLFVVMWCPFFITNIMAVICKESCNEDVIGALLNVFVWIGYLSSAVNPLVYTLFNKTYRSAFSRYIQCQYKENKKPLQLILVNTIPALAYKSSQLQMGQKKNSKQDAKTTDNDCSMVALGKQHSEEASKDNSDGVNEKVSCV
Chain of Beta-2 adrenergic receptor (Homo sapiens) (P07550 whole entry, looked up): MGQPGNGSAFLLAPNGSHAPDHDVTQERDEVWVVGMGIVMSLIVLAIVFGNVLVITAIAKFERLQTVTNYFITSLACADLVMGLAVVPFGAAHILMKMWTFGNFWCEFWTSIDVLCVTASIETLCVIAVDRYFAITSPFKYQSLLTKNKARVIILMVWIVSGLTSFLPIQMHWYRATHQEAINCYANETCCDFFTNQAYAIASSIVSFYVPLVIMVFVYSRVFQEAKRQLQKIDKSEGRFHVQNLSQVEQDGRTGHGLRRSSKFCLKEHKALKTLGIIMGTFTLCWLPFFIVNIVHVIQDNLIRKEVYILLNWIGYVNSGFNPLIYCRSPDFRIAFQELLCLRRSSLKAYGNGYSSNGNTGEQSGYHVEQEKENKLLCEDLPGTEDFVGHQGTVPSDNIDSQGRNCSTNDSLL
Chain of Muscarinic acetylcholine receptor M1 (Homo sapiens) (P11229 whole entry, looked up): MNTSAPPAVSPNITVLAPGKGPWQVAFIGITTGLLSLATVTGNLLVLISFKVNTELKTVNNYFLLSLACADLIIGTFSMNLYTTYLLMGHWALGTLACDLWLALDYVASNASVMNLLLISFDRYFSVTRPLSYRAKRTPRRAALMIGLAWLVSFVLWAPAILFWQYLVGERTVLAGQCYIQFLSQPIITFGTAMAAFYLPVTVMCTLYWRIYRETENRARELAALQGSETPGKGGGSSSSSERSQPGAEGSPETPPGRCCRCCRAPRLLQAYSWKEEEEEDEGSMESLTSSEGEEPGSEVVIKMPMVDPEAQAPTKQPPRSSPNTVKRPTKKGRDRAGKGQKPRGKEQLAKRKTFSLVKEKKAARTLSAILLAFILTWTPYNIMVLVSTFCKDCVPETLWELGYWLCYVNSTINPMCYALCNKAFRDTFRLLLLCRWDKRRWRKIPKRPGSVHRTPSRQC

As to `CCCCN(CCCC)C(=S)S`, in assay [1], the Potency was 68.6 µM (active). Further, the Potency result in [2], in [3], in assay [4], in assay [5], in assay [6] and in assay [7] was “inactive” in each case. Further, the Potency entry in assay [8], in assay [9], in assay [10], in assay [11], in [12] and in [13] was “inactive” each time. In addition, the Potency result in assay [14] is “inactive”.

For the compound `Cc1ncsc1CCCl`, the Potency entry in [1], in assay [2], in assay [3], in assay [4], in [5] and in assay [6] was “inactive” in each case. Also, the Potency entry in assay [15], in [7], in assay [8], in [9], in assay [10] and in assay [11] was “inactive” in each case. Moreover, the Potency entry in assay [16], in assay [13] and in assay [14] was “inactive” in each case.

Turning to `c1ccc2c(c1)cc1ccc3cccc4ccc2c1c34`, the Potency entry in assay [1], in assay [2], in assay [3], in assay [4], in assay [5] and in [6] was “inactive” each time. For the same compound, the Potency entry in assay [15], in [12], in [17] and in [14] was “inactive” in each case.

Regarding `CC(C)(C)c1cc([N+](=O)[O-])cc(C(C)(C)C)c1O`, the Potency in assay [1] is 34.4 µM (active). Besides, the Potency result in [2], in assay [3], in assay [18], in assay [19], in [5] and in assay [6] was “inactive” in each case. Also, the Potency result in [15], in assay [7], in [8], in assay [10], in [17] and in assay [13] was “inactive” each time. The Potency entry in assay [14] is “inactive”.

As to `O=C1C(I)=CC(=C(c2cc(I)c(O)c(I)c2)c2ccccc2C(=O)O)C=C1I`, the Potency entry in assay [1], in [2], in assay [3], in assay [4], in assay [6] and in assay [7] was “inactive” throughout. Moreover, the Potency result in assay [8], in assay [9], in assay [10], in [16], in assay [12] and in [13] was “inactive” each time. For the same compound, the Potency entry in assay [14] was “inactive”.

For the compound `CCOP(=S)(NC(C)C)Oc1ccccc1C(=O)OC(C)C` (stereo not given), the Potency entry in assay [1], in assay [2], in assay [3], in [4], in assay [5] and in assay [6] was “inactive” throughout. The Potency entry in [8], in assay [9], in assay [10], in assay [12], in [13] and in [14] was “inactive” in each case.

Turning to `CCCCCCCCCCCCCC[P+](CCCCCC)(CCCCCC)CCCCCC` (tested in a mixture with another compound), the Potency result in assay [1], in assay [2], in [4], in assay [19], in [7] and in assay [8] was “inactive” throughout. Besides, the Potency entry in assay [9], in [10] and in [13] was “inactive” each time. Moreover, the Potency is 16.2 µM (active) in assay [6], 14.5 µM (active) in [15] and 54.5 µM (active) in [14].
